Sampled rows, rich in hits. Any-hit rate of the full collection: about 1.7%.
Anesthetic bind: candidate novel general anesthetic via apoferritin binding | P02791 | Potency, µM (top dose mostly 77.5 µM), for inactives: top-dose activity change, negative = displacement, most hits filed as inhibitors | hit rate 0.074% among 350,000 | apoferritin/1-aminoanthracene competitive binding, fluorescence; note: % is set by controls: 0 for no effect and ±100 for the full control effect; nearly all actives have a fitted effect of over 20% in size
Target sequence (P02791 2-175 limits assumed): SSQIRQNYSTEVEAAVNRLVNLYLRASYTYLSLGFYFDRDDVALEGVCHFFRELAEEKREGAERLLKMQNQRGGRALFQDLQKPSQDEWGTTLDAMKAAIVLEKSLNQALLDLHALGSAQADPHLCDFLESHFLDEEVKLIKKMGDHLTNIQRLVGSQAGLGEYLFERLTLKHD
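Horse-spleen apoferritin (10 uM) was mixed with 50% saturated 1-aminoanthracene in PBS, exposed to compounds for 10 min at room temperature, and read for fluorescence (ex 380 nm, em 535 nm). Competitive displacement was fitted with a four-parameter Hill equation.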
12-LOX inh: inhibitors of human 12S-lipoxygenase ALOX12 | P18054 | purified 12hLO, xylenol orange hydroperoxide absorbance | Potency, µM (top dose mostly 108 µM), inactives show at the top dose activity change, negative = inhibition, hits mostly inhibitors | hit rate 1.1% among 580,000 | AID 1671190; note: % is set by controls: 0 for no effect and ±100 for the full control effect
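Purified human 12hLO at 150 nM in 25 mM Hepes, 0.01% Triton X-100, pH 7.0, preincubated 15 min at room temperature with compound. Reaction started with 40 uM arachidonic acid, 30 min at room temperature. Hydroperoxide measured by Fe-xylenol orange, 573/405 nm absorbance ratio.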
TrxR1 substrate: is turned over as a substrate by rat TrxR1 | O89049 | purified TrxR1 substrate turnover, NADPH consumption readout | Potency, µM (highest dose often 114 µM), without a hit: at the top dose activity change, negative = substrate turnover | hit rate 0.01% among 390,000 | AID 588456; note: % is set by controls: 0 for no effect and ±100 for the full control effect; nearly all actives have a fitted effect of over 50% in size
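Rat TrxR1, dispensed at 90 nM, was prereduced with 400 uM NADPH (final) for 5 min at ~22 deg C, then incubated with compound 15 min before 400 uM selenite. A first-read NADPH fluorescence drop versus no-compound background flagged substrates.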
rTrxR1 inhibitor: blocks rat thioredoxin reductase 1; Potency, µM (series often up to 114 µM), for the others: at the top dose activity change, negative = inhibition, most hits filed as inhibitors; O89049; AID 588453; hit rate 1% among 390,000; recombinant rTrxR1, NADPH fluorescence consumption, selenite substrate; note: % is set by controls: 0 for no effect and ±100 for the full control effect; nearly all actives have a fitted effect of over 65% in size
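Rat TrxR1 (90 nM in the dispensed reagent) was pre-reduced with 400 uM NADPH for 5 min at room temperature, then incubated with compound for 15 min. After 400 uM selenite was added, NADPH fluorescence (Ex 340/Em 450 nm) was followed for 8 min.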
Glioma ERSR ind: ER stress response induction in glioma; U87-MG GRP78 promoter luciferase reporter, 16 h; Potency, µM, without a hit: at the highest dose activation, actives largely listed as activators; hit rate 0.02% among 420,000; note: series mostly up to about 76 µM; % of control where 0% means no effect; nearly all actives have a fitted effect of over 35% in size
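Stably transfected U87-MG glioma cells carrying a GRP78-based luciferase sensor; 16 h compound incubation. Luminescence end-point read 10 min after Bright-Glo addition at room temperature.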
mIDH1 inhibitor: blocks human mutant IDH1 R132H enzyme. O75874. IDH1-R132H enzyme, NADPH consumption, diaphorase/resazurin fluorescence. Potency, µM (doses to about 76.6 µM), for the others: at the highest dose activity change, negative = inhibition, actives largely listed as inhibitors. hit rate 0.093% among 390,000; note: % is set by controls: 0 for no effect and ±100 for the full control effect; nearly all actives have a fitted effect of over 65% in size
Target sequence (O75874 whole entry R132H, stated change not applied): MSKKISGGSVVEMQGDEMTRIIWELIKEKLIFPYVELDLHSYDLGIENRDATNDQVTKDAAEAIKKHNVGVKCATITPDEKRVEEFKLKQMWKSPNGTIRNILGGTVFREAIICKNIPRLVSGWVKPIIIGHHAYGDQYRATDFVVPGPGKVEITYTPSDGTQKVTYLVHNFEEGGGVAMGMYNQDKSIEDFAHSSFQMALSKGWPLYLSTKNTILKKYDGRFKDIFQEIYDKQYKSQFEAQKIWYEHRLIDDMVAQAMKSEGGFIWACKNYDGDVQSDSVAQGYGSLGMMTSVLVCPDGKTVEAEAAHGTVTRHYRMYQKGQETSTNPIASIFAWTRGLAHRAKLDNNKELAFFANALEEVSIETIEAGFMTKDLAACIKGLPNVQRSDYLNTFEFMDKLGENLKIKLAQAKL
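IDH1-R132H (0.5 ug/mL dispensed) in pH 7.5 Tris buffer was preincubated 30 min with compound, then given a substrate mix of 0.016 mM NADPH and 2 mM alpha-KG for 80 min at room temperature; remaining NADPH was read by diaphorase/resazurin fluorescence.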
* = called active by the depositor; ? = inconclusive; . = not tested or not shown; ! = a repeat was not active; [ ] = another dose, or the depositor's remark. Calls come from the whole dose curve; as a rule, active = well fitted curve in the direction sought with a large enough effect; inconclusive = small, poorly fitted or top-dose-only effect, or another doubt; inactive = no such curve, though single readings can be large; an effect the other way counts as inactive or inconclusive. Potency is the fitted concentration of half-maximal effect.

SMILES | Anesthetic bind | 12-LOX inh | TrxR1 substrate | rTrxR1 inhibitor | Glioma ERSR ind | mIDH1 inhibitor
Cc1sc2ncn(CC(=O)NC3CCCc4ccccc43)c(=O)c2c1C (centres undefined) | . | 9% | . | . | . | .
Cc1cc(Cl)cc2sc(=S)[nH]c12 | . | 11µM* | 7%[2.29 µM] | -44%[57.1 µM] | 1% | -6%
O=C1CC(c2ccccc2)N(C(=O)CNC(=O)Nc2ccccc2)CCCCCN1 (centres undefined) | . | 9% | . | . | . | .
O=C1NC(=O)/C(=C/c2cccc3ccccc23)S1 | ? | -104% | -6% | 6% | 6% | -5%
S=C1SCN(Cc2ccccc2)CN1Cc1ccco1 | . | 35µM* | . | . | -3% | 18%
O=C1Nc2cc(C(=O)N3CCN(c4ccccc4F)CC3)ccc2NC1CSCc1ccccc1F (centres undefined) | -15% | . | . | . | . | .
CCC(C(=O)N1CCC(c2n[nH]c(=O)n2Cc2ccc(OC)cc2)CC1)c1ccccc1 (centres undefined) | . | 35µM* | . | . | . | .
O=C1ON=C(c2ccccc2)/C1=C/c1ccccc1 | -13% | 6.3µM* | 11% | 4.5µM* | 0% | 12%
C/C(CCc1oc2ccc(Br)cc2c1-c1ccc(C)o1)=N/O | 1% | ? | 5% | 18µM* | -2% | -6%
O=C(O)c1ccc(C2CC2)cc1 | . | -70% | . | . | . | .
Cc1c(Cl)cccc1Nc1n[nH]c(=S)s1 | . | 22µM* | -6%[57.1 µM] | -33%[11.4 µM] | -3% | 4%
O=C(NS(=O)(=O)Nc1ccccc1)C1=C(N2CCCC2)COC1=O | . | 16µM* | 7%[57.1 µM] | 35%[57.1 µM] | -4% | 5%
COc1cc2nc(C)n(CC(=O)NC3CCCc4c3[nH]c3ccccc43)c(=O)c2cc1OC (centres undefined) | . | 45µM* | . | . | . | .
Cc1noc([C@@H]2CN(C(=O)NCc3ccccc3)C[C@H]2C(N)=O)n1 | . | 3% | . | . | . | .
CCOc1ccccc1CN1CCC2(CC1)CC(C(=O)N1CCOCC1)N(C)C2 (centres undefined) | . | 91% | . | . | . | .
CS(=O)(=O)c1ccc(Cl)c(NC(=O)CCl)c1 | -1% | -1% | 4%[57.1 µM] | 13µM* | -14% | 6%
O=c1[nH]nc(-c2ccc([N+](=O)[O-])o2)c(=O)[nH]1 | . | -10% | -5% | 13µM* | -1% | -8%
S=C(NCc1ccc(Cl)cc1Cl)NC1CCCCC1 | 1% | 40µM* | 3%[57.1 µM] | 24%[57.1 µM] | -5% | 0%
O=C(C1CCCC1)N1CCC2(CC1)NC(=O)N(c1ccccc1)N2 | . | 2.8µM* | . | . | . | .
COc1ccccc1Cc1c(-c2ccco2)nc2ccc(Br)cn12 | . | 18µM* | . | . | ? | .
Cc1c(C(=O)NN2CCCCC2)nn(-c2ccc(Cl)cc2Cl)c1-c1ccc(Cl)cc1 | . | 24µM*! | . | . | 3% | .
Cc1cc2ccccn2c1C(=O)c1ccc([N+](=O)[O-])o1 | ? | 0% | 7%[57.1 µM] | 11µM* | -14% | 1%
C[C@@H](NC(=O)C1CC1)c1onc(-c2ccc(F)cc2)c1C(=O)O | . | 3%[176 µM] | . | . | . | .
COc1ccccc1CNC(=O)c1ccoc1C | -13% | 0% | -2% | ? | -2% | 1%
CC(Oc1ccccc1)C(=O)Nc1ccc(S(=O)(=O)N2CCN(C)CC2)cc1 (centres undefined) | . | -2% | 13% | 28% | -3% | 7%
SMILES | Anesthetic bind | 12-LOX inh | TrxR1 substrate | rTrxR1 inhibitor | Glioma ERSR ind | mIDH1 inhibitor
C[C@@H]1CN([C@H](C)CO)C(=O)c2cc(Br)cnc2O[C@@H]1CN(C)C(=O)CC1CC1 | . | -6% | . | . | -5% | 11%
C/C=C\C=C/C(=O)Nc1cccc(C2=NOC3(C2)C[C@@H](C(N)=O)N(C(=O)C2(C)CC2)C3)c1 (some centres undefined) | -3% | 1% | 3% | 28µM* | -4% | -8%
CC(C)=CCc1cc(-c2oc3cc(O)cc(O)c3c(=O)c2O)ccc1O | . | 35µM* | 0% | -16% | 2% | -28%
CCN(CC)C(=O)c1sc2c(c1C)c(=O)n(CCc1ccccc1)c(=O)n2Cc1ccc(F)cc1Cl | -3% | -26% | -6%[57.1 µM] | -12%[57.1 µM] | 0% | -29%
Cc1ccc(-c2ccc(/C=N/NC(=O)CN3CCCC3)o2)cc1Cl | 18µM* | 28% | 5%[57.1 µM] | -11%[57.1 µM] | -5% | 9%
Cc1ccccc1S(=O)(=O)N1CCN(C2CCN(Cc3cccnc3)C2=O)CC1 (centres undefined) | . | 3% | . | . | . | .

Screens: PubChem, National Center for Advancing Translational Sciences (NCATS)
